Screening results as filed in PubChem.
Most compounds without a hit are left out; they make up all but 7.3% or so of the library.
Rab9 prom act: Rab9 promoter activation; actives 2.8% (n = 320,000); Potency, µM (highest dose often 9.22 µM), usual class: activators; Huh7 Rab9 promoter-luciferase reporter, luminescence, 24 h; AID 485297; also: nearly all actives have a fitted effect of over 60% in size
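Promoter activation is measured as luciferase luminescence in Huh7 cells stably transfected with a Rab9 promoter–luciferase construct, following 24 h compound exposure at 37 °C and 10 min reagent incubation at ambient temperature.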
FLuc counter: firefly luciferase modulation, counter-screen for miR-21 project. AID 588342. Potency, µM (titrated, usually from 57.5 µM), most hits filed as inhibitors. P08659. actives 6.9% (n = 360,000). purified FLuc, Km substrates, luminescence inhibition; also: nearly all actives have a fitted effect of over 55% in size
Target sequence (P08659 whole entry, looked up): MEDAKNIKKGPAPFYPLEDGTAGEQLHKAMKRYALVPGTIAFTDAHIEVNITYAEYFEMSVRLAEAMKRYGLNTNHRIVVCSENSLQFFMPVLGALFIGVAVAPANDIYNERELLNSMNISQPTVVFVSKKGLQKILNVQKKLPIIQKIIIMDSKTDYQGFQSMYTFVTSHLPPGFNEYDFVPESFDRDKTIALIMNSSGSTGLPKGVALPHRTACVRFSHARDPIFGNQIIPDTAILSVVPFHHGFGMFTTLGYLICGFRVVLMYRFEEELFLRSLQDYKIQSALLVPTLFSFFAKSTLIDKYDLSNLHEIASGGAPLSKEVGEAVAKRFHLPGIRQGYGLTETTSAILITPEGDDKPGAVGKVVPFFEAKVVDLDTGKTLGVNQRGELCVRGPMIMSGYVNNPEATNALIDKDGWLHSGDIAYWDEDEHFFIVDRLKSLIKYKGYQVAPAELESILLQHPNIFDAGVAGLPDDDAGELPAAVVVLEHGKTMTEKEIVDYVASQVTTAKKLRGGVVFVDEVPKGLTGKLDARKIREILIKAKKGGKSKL
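Purified P. pyralis luciferase, 10 nM final, with Km-level 10 uM D-luciferin and 10 uM ATP in 50 mM Tris acetate pH 7.5, 10 mM Mg acetate, 0.01% Tween-20, 0.05% BSA; 6-point qHTS titration about 60 µM downward; luminescence read.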
p53 reactivation: restores transcriptional activity of mutant p53; Potency, µM (top dose mostly 92.2 µM), usual class: activators; H1299 p53-A138V BP100-luciferase reporter, luminescence, 24 h; actives 0.063% (n = 320,000); also: nearly all actives have a fitted effect of over 45% in size
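H1299 (p53-null), stable ts p53-A138V + BP100-Luc; 1000 cells/well, Opti-MEM/10% FBS; cpd 4 pt, 1:5; 24 h, 37 deg C, 5% CO2; detection reagent 10 min RT; luminescence.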
NPC1 promoter act: activators of NPC1 promoter. Potency, µM (top dose mostly 9.22 µM), actives largely listed as activators. actives 2.4% (n = 320,000). Huh7 NPC1 promoter luciferase reporter, 24 h. AID 485313; also: nearly all actives have a fitted effect of over 60% in size
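Readout is luciferase luminescence, reflecting NPC1 promoter activation in stably transfected Huh7 cells after 24 h compound exposure at 37 °C in reduced-serum medium with 10% FBS.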
ELG1 genotox: induces genotoxicity in HEK293T cells with luciferase-tagged ELG1 | HEK293T ELG1-luciferase reporter, luminescence, 16 h | actives 1.3% (n = 330,000) | Potency, µM (top dose mostly 46 µM), most hits filed as activators; also: nearly all actives have a fitted effect of over 60% in size
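Step 1: seed 2,000 HEK293T ELG1-luciferase cells per well. Step 2: add compound or DMSO, incubate 16 hr at 37 °C. Step 3: ONE-Glo, 30 min at room temperature, read luminescence.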
SMN2 splice enh: increases expression of the SMN2 splice variant | HEK293 SMN2-luciferase splicing reporter, luminescence, 30-36 h | Potency, µM (doses to about 46.1 µM), most hits filed as activators | actives 2.8% (n = 210,000) | AID 1458; also: nearly all actives have a fitted effect of over 55% in size
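HEK293 cells carry an SMN2 […]–luciferase reporter in which exon 7 inclusion puts luciferase in frame. Cells were plated 10-12 h before compound addition, then incubated 30-36 h at 37C. ONE-Glo luminescence was read; sodium butyrate at 4.5 mM final served as control.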
A number is an active result; [ ] = another dose, or the depositor's remark. Calls follow the shape of the dose curve; as a rule, active = well fitted curve in the direction sought with a large enough effect; inconclusive = small, poorly fitted or top-dose-only effect, or another doubt; inactive = no such curve, though single readings can be large; an effect the other way counts as inactive or inconclusive.

What do the screens show for `O=C(/C=C/Nc1ccc(F)cc1)c1ccc(Oc2ncccn2)cc1`?
Rab9 prom act: inconclusive; FLuc counter: inconclusive; p53 reactivation: inactive; NPC1 promoter act: inactive; ELG1 genotox: inactive; SMN2 splice enh: inactive

Results for O=C(Nc1ccc2c(c1)CCC2)c1ccccc1Br ?
Rab9 prom act: 1.6µM; FLuc counter: 4.8µM; p53 reactivation: inconclusive; NPC1 promoter act: 1.6µM; ELG1 genotox: 2.3µM

How did CCOC(=O)c1ccc(NC(=S)NCCC2=CCCCC2)cc1 do in these assays?
Rab9 prom act: inactive; FLuc counter: inactive; p53 reactivation: inactive; NPC1 promoter act: inactive; ELG1 genotox: inactive; SMN2 splice enh: inactive

How did CCCCOc1ccc(CSCCN)cc1Cl do in these assays?
Rab9 prom act: inactive; FLuc counter: 12µM; p53 reactivation: inactive; NPC1 promoter act: inactive; ELG1 genotox: inconclusive

Results for CS(=O)(=O)N(Cc1ccc(Cl)cc1)c1ccc(C(=O)NCCSc2ccccn2)cc1 ?
Rab9 prom act: inactive; FLuc counter: inactive; p53 reactivation: inactive; NPC1 promoter act: inactive; ELG1 genotox: inactive; SMN2 splice enh: inactive[1.84 µM]

What do the screens show for `Nc1nonc1-c1nc2ccccc2[nH]1`?
Rab9 prom act: inactive; FLuc counter: inactive; p53 reactivation: inactive; NPC1 promoter act: inactive; ELG1 genotox: inactive; SMN2 splice enh: inconclusive

How did COc1ccc(CN(C)C(=O)c2cc(-c3ccccc3)nc3ccc(C)cc23)c(OC)c1OC do in these assays?
Rab9 prom act: inconclusive; FLuc counter: inconclusive; p53 reactivation: inactive; NPC1 promoter act: inactive; ELG1 genotox: inactive

How did Cc1ccccc1C[C@H](C(=O)O)N1C(=O)c2ccc(C(=O)O)cc2C1=O do in these assays?
Rab9 prom act: inactive; FLuc counter: inactive; NPC1 promoter act: inactive

How did COc1ccc(NC(=O)/C(C#N)=C/c2ccc[nH]2)c(OC)c1 do in these assays?
Rab9 prom act: inconclusive; FLuc counter: inactive; p53 reactivation: inactive; NPC1 promoter act: 3.16µM; ELG1 genotox: inactive

How did C/C(=N\NC(=O)c1cc(-c2ccccc2C)nc2ccccc12)c1cccnc1 do in these assays?
Rab9 prom act: inactive; FLuc counter: inactive; p53 reactivation: inactive; NPC1 promoter act: inactive; ELG1 genotox: inactive

Results for O=C(Nc1cccc(Cl)c1)Nc1ccc2c(c1)OCO2 ?
Rab9 prom act: 1.58µM; FLuc counter: 6.75µM; p53 reactivation: inconclusive; NPC1 promoter act: 2.51µM; ELG1 genotox: inactive; SMN2 splice enh: 10µM

How did CC=C(Cl)Cl do in these assays?
SMN2 splice enh: inactive

Results for COc1cc(N=c2ssnc2Cl)c(OC)cc1Cl ?
Rab9 prom act: inactive; FLuc counter: 17µM; p53 reactivation: inactive; NPC1 promoter act: inactive; ELG1 genotox: inactive; SMN2 splice enh: inactive

What do the screens show for `O=C(N/N=C/c1ccccc1)c1ccco1`?
Rab9 prom act: 3.2µM; FLuc counter: 13µM; p53 reactivation: inactive; NPC1 promoter act: inconclusive; ELG1 genotox: inconclusive

How did Cc1cc(C)cc(NC(=S)Nc2cccc3ccccc23)c1 do in these assays?
Rab9 prom act: 2.51µM; FLuc counter: 21.3µM; p53 reactivation: inactive; NPC1 promoter act: 2.51µM; ELG1 genotox: inconclusive

What do the screens show for `CCOC(=O)c1c(C)[nH]c(N=Nc2cccc(C)c2)c1C`?
Rab9 prom act: 2.82µM; FLuc counter: 7.57µM; p53 reactivation: inconclusive; NPC1 promoter act: 1.78µM; ELG1 genotox: 2.51µM; SMN2 splice enh: 7.94µM

Results for O=C(CCc1nc(-c2cccs2)no1)Nc1ccccc1[N+](=O)[O-] ?
FLuc counter: inactive

What do the screens show for `CCOc1ccc(C(=O)O/N=C(\N)c2ccccn2)cc1OCC`?
Rab9 prom act: 2.5µM; FLuc counter: 12µM; p53 reactivation: inconclusive; NPC1 promoter act: 1.3µM; ELG1 genotox: inconclusive

Results for O=C(Nc1ccccc1C(=O)N/N=C/c1ccc(O)cc1)c1ccccc1 ?
Rab9 prom act: inconclusive; FLuc counter: 0.15µM; p53 reactivation: inconclusive; NPC1 promoter act: inconclusive; ELG1 genotox: inactive

How did Cc1nc(NC(=O)c2ccc(Br)o2)sc1C do in these assays?
Rab9 prom act: inconclusive; FLuc counter: 7.6µM; p53 reactivation: inconclusive; NPC1 promoter act: inconclusive; ELG1 genotox: inactive; SMN2 splice enh: inconclusive

Results for COc1cccc(NC(=O)c2c(C)oc3nc(C)nc(N4CCCC4)c23)c1 ?
FLuc counter: inactive

Results for CCC(=O)Nc1sc2c(c1C(N)=O)CCC2 ?
Rab9 prom act: inactive; FLuc counter: inactive; p53 reactivation: inactive; NPC1 promoter act: inactive; ELG1 genotox: inactive; SMN2 splice enh: inactive

How did CCSc1ccccc1C(=O)Nc1ccc(-c2nc3ccccc3s2)c(O)c1 do in these assays?
FLuc counter: inactive

How did COc1c(Cl)cc(C(=O)N(Cc2ccc(C)o2)C2CCS(=O)(=O)C2)cc1Cl (configuration not stated) do in these assays?
FLuc counter: inactive; SMN2 splice enh: inactive

How did O=C(N/N=C\c1cc2c(cc1Cl)OCO2)c1cccs1 do in these assays?
Rab9 prom act: inconclusive; FLuc counter: inconclusive; p53 reactivation: inactive; NPC1 promoter act: inconclusive; ELG1 genotox: inconclusive

What do the screens show for `COc1ccc(-c2noc(CSc3nnc(-c4ccncc4)n3-c3ccc(C)c(C)c3)n2)cc1`?
FLuc counter: inactive; SMN2 splice enh: inactive

What do the screens show for `O=C(NC(Cc1c[nH]c2ccccc12)C(=O)O)c1ccc(F)cc1` (configuration not stated)?
Rab9 prom act: inactive; FLuc counter: inconclusive; p53 reactivation: inactive; NPC1 promoter act: inactive; ELG1 genotox: inactive; SMN2 splice enh: inactive

Results for COc1ccc(NC(=O)c2ccc(NC(=O)COC(=O)c3cnc(C)cn3)cc2)cc1 ?
Rab9 prom act: inactive; FLuc counter: inconclusive; p53 reactivation: inactive; NPC1 promoter act: inactive; ELG1 genotox: inconclusive

Results for Cc1onc(-c2ccccc2)c1C(=O)NC(=S)NNC(=O)c1cc(-c2ccc(F)cc2)n[nH]1 ?
Rab9 prom act: inactive; FLuc counter: 15µM; p53 reactivation: inactive; NPC1 promoter act: inactive; ELG1 genotox: inactive

How did O=C(Nc1ccc2nc(-c3cccnc3)[nH]c2c1)C12CC3CC(CC(C3)C1)C2 do in these assays?
Rab9 prom act: inactive; FLuc counter: 11µM; p53 reactivation: inactive; NPC1 promoter act: inactive; ELG1 genotox: inactive; SMN2 splice enh: inactive

Results for Cc1csc(NC(=O)c2cc3c(s2)-c2ccccc2OC3)n1 ?
Rab9 prom act: inconclusive; FLuc counter: inconclusive; p53 reactivation: inconclusive; NPC1 promoter act: 3.5µM; ELG1 genotox: inactive; SMN2 splice enh: inconclusive

What do the screens show for `CCC(C)NC(=O)c1cnn(-c2ccc(Cl)cc2)c1C1CCN(C(=O)OC(C)(C)C)CC1` (configuration not stated)?
FLuc counter: inactive
